Assay results reported in ChEMBL document CHEMBL3988442, “University of Dundee, Small-Polar-MMV Screening Library” (2021).
For part of these data: Potency and affinity values are given separately.

Assays:
Design in all cases: scale not given: direction of the effect not stated beside the values
[1] = target: Protein translocase subunit SecA (Escherichia coli (strain K12)) (UniProt P10408); assay: Assay to Identify E. coli SecA ATPase Inhibitors; assay type: functional; conditions: 30 µM
[2] = target: T1, Ubiquitin-activating enzyme e1, putative (Leishmania donovani (strain BPK282A1)) (UniProt E9BSI1); assay: Leishmania donovani Ubiquitin Activating Enzyme (LdE1); assay type: functional; conditions: 30 µM
T1 sequence (whole entry): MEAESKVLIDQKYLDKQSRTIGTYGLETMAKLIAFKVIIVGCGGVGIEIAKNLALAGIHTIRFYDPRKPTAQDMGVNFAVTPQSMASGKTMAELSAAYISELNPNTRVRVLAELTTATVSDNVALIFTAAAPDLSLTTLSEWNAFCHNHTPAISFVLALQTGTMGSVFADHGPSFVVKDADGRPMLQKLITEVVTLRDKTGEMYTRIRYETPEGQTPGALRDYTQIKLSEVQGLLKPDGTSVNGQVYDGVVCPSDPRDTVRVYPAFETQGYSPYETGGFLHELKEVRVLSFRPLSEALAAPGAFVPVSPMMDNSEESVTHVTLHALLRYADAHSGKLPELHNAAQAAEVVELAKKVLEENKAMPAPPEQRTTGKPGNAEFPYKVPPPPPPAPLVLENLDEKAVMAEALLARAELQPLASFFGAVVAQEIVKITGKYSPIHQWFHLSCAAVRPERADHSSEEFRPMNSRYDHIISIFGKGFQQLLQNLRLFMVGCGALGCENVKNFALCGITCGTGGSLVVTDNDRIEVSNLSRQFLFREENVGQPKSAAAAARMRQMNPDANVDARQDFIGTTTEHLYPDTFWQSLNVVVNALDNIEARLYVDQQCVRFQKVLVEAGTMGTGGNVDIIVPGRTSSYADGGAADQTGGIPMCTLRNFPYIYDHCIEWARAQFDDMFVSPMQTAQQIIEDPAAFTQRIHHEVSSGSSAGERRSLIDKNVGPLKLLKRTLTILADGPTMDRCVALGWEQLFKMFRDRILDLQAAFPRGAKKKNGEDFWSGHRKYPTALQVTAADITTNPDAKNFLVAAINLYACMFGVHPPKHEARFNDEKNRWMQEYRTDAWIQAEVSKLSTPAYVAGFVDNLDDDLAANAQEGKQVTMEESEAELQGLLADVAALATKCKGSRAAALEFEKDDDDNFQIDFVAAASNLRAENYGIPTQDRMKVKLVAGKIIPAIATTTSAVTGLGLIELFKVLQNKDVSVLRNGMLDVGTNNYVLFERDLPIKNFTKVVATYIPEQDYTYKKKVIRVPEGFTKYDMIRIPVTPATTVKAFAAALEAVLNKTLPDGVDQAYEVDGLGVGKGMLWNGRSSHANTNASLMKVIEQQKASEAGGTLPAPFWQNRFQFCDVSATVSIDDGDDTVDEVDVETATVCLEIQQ

[3] = target: Sialic acid-binding Ig-like lectin 9 (Homo sapiens) (UniProt Q9Y336); assay: Hs-Siglec9 ALPHAscreen SOP 20170721; conditions: 10 µM
Sequence of Sialic acid-binding Ig-like lectin 9 (Homo sapiens) (Q9Y336 whole entry): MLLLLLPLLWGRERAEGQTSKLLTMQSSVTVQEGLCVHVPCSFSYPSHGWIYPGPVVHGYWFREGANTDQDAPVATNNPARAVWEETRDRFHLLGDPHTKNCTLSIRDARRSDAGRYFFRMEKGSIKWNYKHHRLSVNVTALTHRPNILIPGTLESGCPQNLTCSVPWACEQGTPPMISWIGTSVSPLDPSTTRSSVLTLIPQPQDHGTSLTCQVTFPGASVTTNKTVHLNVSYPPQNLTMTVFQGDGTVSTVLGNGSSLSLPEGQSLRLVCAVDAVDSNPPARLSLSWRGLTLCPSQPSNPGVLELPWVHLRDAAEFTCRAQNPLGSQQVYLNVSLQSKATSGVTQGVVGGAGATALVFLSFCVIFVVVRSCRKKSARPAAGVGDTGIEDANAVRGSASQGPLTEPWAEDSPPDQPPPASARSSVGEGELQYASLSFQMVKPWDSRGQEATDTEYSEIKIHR

Trypanosoma cruzi = assay: Trypanosoma cruzi phosphomannomutase and mannose-1-phosphate guanylyltransferase assay; assay type: functional; conditions: 10 µM
[4] = target: T2, Arginase-2, mitochondrial (Homo sapiens) (UniProt P78540); assay: in vitro enzyme assay to detect the production of urea directly proportional to the activity of Arginase II; assay type: functional; conditions: 33.3 µM; note: in the data most compounds retested in dose-response had high values
T2 sequence (whole entry): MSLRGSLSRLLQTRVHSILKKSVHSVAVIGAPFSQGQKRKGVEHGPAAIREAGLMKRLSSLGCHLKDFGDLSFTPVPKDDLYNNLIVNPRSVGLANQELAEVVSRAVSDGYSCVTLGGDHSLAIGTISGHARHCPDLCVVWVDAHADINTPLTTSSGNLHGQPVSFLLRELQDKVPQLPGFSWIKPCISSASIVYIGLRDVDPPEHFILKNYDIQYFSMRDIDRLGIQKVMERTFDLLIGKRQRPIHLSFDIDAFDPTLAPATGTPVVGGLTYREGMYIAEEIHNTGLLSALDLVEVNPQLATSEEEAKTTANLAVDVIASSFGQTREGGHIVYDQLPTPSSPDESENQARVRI

[5] = target: T3, Proteasome subunit beta (Trypanosoma cruzi) (UniProt O96673); assay: Trypanosoma cruzi proteasome chymotrypsin-like activity (TcProtChymo) assay.; note: in the data most compounds retested in dose-response had high values; assay type: functional; conditions: 9.37 µM
T3 sequence (whole entry): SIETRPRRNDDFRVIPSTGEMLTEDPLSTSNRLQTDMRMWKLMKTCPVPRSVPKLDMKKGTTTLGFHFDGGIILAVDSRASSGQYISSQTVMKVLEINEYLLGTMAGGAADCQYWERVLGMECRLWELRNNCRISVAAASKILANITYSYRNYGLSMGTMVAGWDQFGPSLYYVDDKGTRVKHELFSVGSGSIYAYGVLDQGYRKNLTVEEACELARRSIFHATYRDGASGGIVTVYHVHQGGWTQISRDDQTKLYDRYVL

Homo sapiens = organism: Homo sapiens; assay: To identify inhibition of the IFN signalling (Jak-Stat) pathway via expression of an eGFP reporter gene under the control of an IFN-stimulated response element (ISRE) containing MxA promoter.; assay type: functional; conditions: 30 µM
[6] = target: T4, Tyrosyl-tRNA synthetase, putative (Trypanosoma cruzi (strain CL Brener)) (UniProt Q4DSP6); assay: Trypanosoma cruzi tyrosyl tRNA synthetase (TcYRS) _High Tyrosine SOP; assay type: functional; conditions: 30 µM; note: in the data most compounds retested in dose-response had high values
T4 sequence (whole entry): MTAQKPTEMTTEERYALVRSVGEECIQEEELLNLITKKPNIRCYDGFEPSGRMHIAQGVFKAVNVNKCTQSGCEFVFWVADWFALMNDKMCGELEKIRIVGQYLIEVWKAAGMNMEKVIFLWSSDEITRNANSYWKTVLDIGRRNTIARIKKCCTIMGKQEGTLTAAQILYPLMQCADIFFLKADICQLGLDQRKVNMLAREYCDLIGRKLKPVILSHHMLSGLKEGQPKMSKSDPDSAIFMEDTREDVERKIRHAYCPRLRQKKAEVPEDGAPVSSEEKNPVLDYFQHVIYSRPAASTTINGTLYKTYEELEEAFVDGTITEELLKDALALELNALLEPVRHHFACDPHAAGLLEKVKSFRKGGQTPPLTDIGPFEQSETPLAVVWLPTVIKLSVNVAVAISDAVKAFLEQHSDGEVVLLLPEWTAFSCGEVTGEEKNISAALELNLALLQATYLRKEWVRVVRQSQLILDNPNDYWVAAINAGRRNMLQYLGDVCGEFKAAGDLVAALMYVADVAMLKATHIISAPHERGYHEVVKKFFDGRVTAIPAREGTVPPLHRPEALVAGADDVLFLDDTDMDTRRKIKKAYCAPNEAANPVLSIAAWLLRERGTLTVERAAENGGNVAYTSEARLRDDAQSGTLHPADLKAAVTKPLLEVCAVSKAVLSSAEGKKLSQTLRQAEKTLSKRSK

[7] = target: T4, Tyrosyl-tRNA synthetase, putative (Trypanosoma cruzi (strain CL Brener)); assay: Trypanosoma cruzi tyrosyl tRNA synthetase (TcYRS) SOP; assay type: functional; conditions: 30 µM
[8] = target: Chromo domain-containing protein 1 (Saccharomyces cerevisiae (strain ATCC 204508 / S288c) (Baker's yeast)) (UniProt P32657); assay: ScCHD-1 Enzyme Inhibition Assay; assay type: functional; conditions: 30 µM; note: in the data most compounds retested in dose-response had high values
Sequence of Chromo domain-containing protein 1 (Saccharomyces cerevisiae (strain ATCC 204508 / S288c) (Baker's yeast)) (P32657 whole entry, the tested form may be a part): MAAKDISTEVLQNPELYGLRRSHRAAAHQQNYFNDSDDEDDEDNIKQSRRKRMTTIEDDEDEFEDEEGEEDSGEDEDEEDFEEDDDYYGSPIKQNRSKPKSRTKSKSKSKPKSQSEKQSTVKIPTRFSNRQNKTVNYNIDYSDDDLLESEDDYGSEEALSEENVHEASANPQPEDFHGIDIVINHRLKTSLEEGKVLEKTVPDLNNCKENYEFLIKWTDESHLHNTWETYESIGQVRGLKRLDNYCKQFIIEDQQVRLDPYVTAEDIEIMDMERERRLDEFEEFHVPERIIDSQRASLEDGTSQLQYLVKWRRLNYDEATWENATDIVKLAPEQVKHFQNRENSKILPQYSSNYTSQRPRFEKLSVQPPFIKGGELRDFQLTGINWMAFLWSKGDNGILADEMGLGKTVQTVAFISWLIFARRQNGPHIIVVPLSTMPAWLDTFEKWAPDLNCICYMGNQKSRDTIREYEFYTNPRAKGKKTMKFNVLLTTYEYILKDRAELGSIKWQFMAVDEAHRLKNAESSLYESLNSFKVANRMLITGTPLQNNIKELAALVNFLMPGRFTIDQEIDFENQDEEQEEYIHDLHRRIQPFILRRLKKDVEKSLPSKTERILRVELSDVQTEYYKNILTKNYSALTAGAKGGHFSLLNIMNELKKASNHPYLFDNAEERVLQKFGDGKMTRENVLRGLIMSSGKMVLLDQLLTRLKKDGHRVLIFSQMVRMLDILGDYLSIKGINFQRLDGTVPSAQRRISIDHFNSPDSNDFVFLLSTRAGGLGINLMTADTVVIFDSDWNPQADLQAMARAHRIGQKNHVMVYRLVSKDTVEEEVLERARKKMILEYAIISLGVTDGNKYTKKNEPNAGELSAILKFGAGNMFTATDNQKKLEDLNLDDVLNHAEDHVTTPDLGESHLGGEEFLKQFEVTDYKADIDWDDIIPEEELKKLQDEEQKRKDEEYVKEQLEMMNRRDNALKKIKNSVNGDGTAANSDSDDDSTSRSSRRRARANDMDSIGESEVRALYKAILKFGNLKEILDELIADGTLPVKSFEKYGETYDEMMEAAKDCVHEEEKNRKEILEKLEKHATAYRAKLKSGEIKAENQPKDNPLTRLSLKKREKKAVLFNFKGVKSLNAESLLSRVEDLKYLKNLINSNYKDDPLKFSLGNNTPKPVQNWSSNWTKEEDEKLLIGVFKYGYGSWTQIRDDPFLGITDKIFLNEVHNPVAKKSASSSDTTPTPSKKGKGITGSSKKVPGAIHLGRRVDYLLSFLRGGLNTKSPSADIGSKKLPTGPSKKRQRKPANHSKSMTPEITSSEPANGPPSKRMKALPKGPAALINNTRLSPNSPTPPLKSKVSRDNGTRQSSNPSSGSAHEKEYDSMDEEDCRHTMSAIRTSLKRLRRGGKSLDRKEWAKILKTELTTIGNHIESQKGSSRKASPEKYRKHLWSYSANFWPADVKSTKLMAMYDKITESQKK

Sequence of Protein translocase subunit SecA (Escherichia coli (strain K12)) (P10408 whole entry): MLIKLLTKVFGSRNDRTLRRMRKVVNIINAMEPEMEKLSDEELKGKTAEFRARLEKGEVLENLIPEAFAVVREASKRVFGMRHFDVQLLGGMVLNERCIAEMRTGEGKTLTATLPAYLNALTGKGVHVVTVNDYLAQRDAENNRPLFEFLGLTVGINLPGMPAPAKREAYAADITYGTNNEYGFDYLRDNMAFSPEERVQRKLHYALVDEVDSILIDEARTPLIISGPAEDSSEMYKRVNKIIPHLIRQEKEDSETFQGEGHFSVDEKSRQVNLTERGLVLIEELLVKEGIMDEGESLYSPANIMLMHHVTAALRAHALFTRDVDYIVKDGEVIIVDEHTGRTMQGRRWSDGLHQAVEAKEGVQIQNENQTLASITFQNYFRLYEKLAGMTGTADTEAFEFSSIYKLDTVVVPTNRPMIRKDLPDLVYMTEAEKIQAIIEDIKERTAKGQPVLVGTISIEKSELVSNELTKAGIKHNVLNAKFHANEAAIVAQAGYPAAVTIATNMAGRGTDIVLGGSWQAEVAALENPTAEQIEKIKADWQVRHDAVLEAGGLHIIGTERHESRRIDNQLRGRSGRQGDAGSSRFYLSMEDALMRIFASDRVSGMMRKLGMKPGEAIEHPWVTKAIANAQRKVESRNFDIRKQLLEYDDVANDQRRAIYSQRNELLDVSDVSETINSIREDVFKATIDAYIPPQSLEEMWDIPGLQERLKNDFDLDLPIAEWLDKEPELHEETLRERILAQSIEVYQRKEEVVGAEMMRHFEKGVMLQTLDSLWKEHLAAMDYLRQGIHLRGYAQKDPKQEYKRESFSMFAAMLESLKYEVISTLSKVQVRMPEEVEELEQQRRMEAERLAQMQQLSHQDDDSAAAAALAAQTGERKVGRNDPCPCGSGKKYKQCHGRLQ

Row | Structure (SMILES) | Percent Effect [1] [%] | Percent Effect [2] [%] | Percent Effect [3] [%] | Percent Effect (Trypanosoma cruzi) [%] | Percent Effect [4] [%] | Percent Effect [5] [%] | Percent Effect (Homo sapiens) [%] | Percent Effect [6] [%] | Percent Effect [7] [%] | Percent Effect [8] [%]
1 | CCCn1ncc2c(C(=O)Nc3n[nH]c(SC)n3)cc(C3CC3)nc21 | -0.744 | 14.7 | -0.527 | -0.395 | -13.7 | 11.8 | 13.4 | -10.6 | 17.5 | -26.6
2 | CCN1CCC2(C=C(C(=O)NC3CC3)c3ccccc32)CC1 | 2.3 | 6.49 | -1 | 1.13 | 0 | -2.49 | -10.8 | -0.966 | 2.5 | -3.59
3 | CC(C)c1noc(CCC(=O)NCC2CCS(=O)(=O)C2)n1 (stereo not given) | -2.91 | 21.3 | 0.895 | 2.81 | -0.444 | 12.3 | 1.69 | 1.58 | 17.9 | -12.2
4 | Fc1ccc(-c2nnc(CN3CCn4c(nnc4C4CC4)C3)o2)cc1 | -4.82 | -18.7 | 2.87 | -3.81 | 1.77 | 3.99 | -0.798 | 10 | 15.4 | -6.37
5 | CN(C)CC1CN(Cc2nnc(-c3ccccc3Cl)o2)CCO1 (stereo not given) | -1.11 | 13.3 | -7.04 | -2.81 | 1.77 | 15.7 | 9.96 | -3.68 | 0 | -11.7
6 | O=C(O)c1csc(S(=O)(=O)Nc2cccc(OC(F)F)c2)c1 | -5.06 | -7.69 | -2.43 | -1.03 | 5.74 | 8.11 | 2.87 | -5.26 | 1.21 | -6.19
7 | FC(F)(F)Cn1ccnc1CN1CCCC1c1noc(C2CC2)n1 (stereo not given) | 0.298 | 10.7 | -5.86 | -3.01 | -4.43 | 15.7 | 16.6 | 4.74 | 15.4 | -9.44
8 | COc1ccc(CC(=O)N2CCc3nnc(N(C)C)cc3C2)cc1F | -3.64 | 12.8 | -2.71 | -1.97 | 1.23 | 17.7 | 20.5 | 5.26 | 6.02 | -0.877
9 | COc1ccc(CN2CCC3(CC2)CCN(CC2CC2)C3=O)cc1 | -3.5 | 19.5 | 0.146 | -3.56 | 4.57 | 3.18 | 4.44 | 4.83 | 2.5 | -2.76
10 | CN1CCN(CC2CC2)C(=O)c2cnc(N3CCCC3)nc21 | -7.66 | 0 | 1.44 | -1 | -4.88 | 4.16 | 8.07 | -4.74 | -10.3 | -11.6
11 | CCc1nnc(CN2CCCC(c3cc(C(F)(F)F)[nH]n3)C2)o1 (stereo not given) | -0.463 | 0 | -0.304 | -4.22 | 3.1 | 15.3 | -7.26 | 1.58 | -2.56 | -3.78
12 | CCn1nc2c(cc1=O)CN(Cc1nc(-c3ccccn3)no1)CC2 | -4.5 | 12.8 | -6.79 | -0.469 | -2.87 | 14.1 | 28.1 | 0.478 | 6.02 | 0.402
13 | Cc1ccc([C@@H]2CN(C(=O)c3csc(C)n3)C[C@H]2NC(=O)C2CC2)cc1 | -13.4 | 2.7 | 0.978 | 0.097 | -0.35 | 5.99 | 23.2 | 3.72 | 17.1 | -2.85
14 | CCc1nc(C2CCCN2CCn2cncn2)no1 (stereo not given) | -1.22 | 5.2 | 7.59 | -0.187 | 3.07 | 3.86 | 1.29 | 1.96 | 7.06 | -4.93
15 | Cc1ccc(-c2nc(CNCC3CN(C)CCO3)cs2)o1 (stereo not given) | 0.253 | 28.6 | -5.08 | 6.53 | -12.9 | 25.4 | 20 | 6.86 | 21.2 | -12.3
16 | CCCn1[nH]cc/c1=N\C(=O)CN1CCc2cnc(CC)nc2C1 | 0.849 | 0 | 1.8 | -2.61 | 9.76 | 2.29 | 3.62 | 11.1 | 7.69 | 5.4
17 | CCc1nc(CN(C)C2CCN(CCNS(=O)(=O)CC)C2)no1 (stereo not given) | 1.97 | 5.33 | -3.88 | -6.83 | -2.22 | 18.1 | 14.6 | -1.58 | -2.56 | -8.45
18 | Cn1cc(NC(=O)N2CCC(CN3CCCC3)CC2)ccc1=O | -0.732 | 7.69 | 7.22 | -1.78 | 11.1 | 1.79 | 14.5 | 3.35 | 6.02 | 0.924
19 | COc1ccc(OCCN(C)C(=O)NC(C)c2nncn2C)cc1 (stereo not given) | -4.39 | 10.7 | -0.704 | -5.02 | 5.76 | 15.3 | 17.3 | 3.68 | 12.8 | -6.11
20 | Cc1noc(C2CCN(C(=O)c3ccc(N(C)C)nc3)CC2)n1 | -1.18 | 12.8 | -5.05 | 3.29 | 1.23 | -0.0853 | 13.1 | 8.13 | 20.5 | -1.36
21 | Cc1n[nH]c(C)c1C1COCCN1C(=O)c1ccccc1 (stereo not given) | 0.213 | -2.56 | 15 | -3.47 | 8.61 | 3.67 | 20.7 | -1.44 | -1.21 | -0.727
22 | O=c1[nH][nH]cc1-c1ccnc(NCCN2CCCC2)n1 | 3.78 | 10.7 | -2.82 | -4.82 | -8.87 | 7.38 | 13.2 | -4.74 | -5.13 | -14.5
23 | COc1ncc(C2CC(=O)NCc3nc4ccccn4c32)cn1 (stereo not given) | -5.62 | 5.41 | 1.68 | -1.46 | 1.75 | 6.34 | 3.05 | 7.98 | 14.6 | -1.5
24 | Cc1noc(C)c1CN(C)C(=O)NC1CCN(c2ncccn2)CC1 | -4.16 | 10.3 | -17.2 | 11.7 | -0.82 | 9.64 | 13.1 | 5.26 | 20.5 | -9.27
